Experimental data: PubChem BioAssay (Tox21)
Inconclusive results are not listed. Activity calls are given as the source filed them. Unless noted, the call rests on the fitted dose curve.

How the values were obtained:
[1] = Nuclear factor erythroid 2-related factor 2/antioxidant responsive element (Nrf2/ARE) small molecule agonists: qHTS cell viability counter screen in human keratinocytes (AID 1919968; active means well fitted cell-killing curve with a large enough effect in the repeat runs; further: nearly all actives have a fitted effect of over 55% in size)
Method in brief: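 CellTiter-Fluor fluorescence, read 1 h after reagent, gave viability in the same wells as the ARE-luciferase assay. KeratinoSens cells (1,500/well) had 23 h compound exposure at 37 C/5% CO2 following 5 h plating.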

[2] = Nuclear factor erythroid 2-related factor 2/antioxidant responsive element (Nrf2/ARE) small molecule agonists: luciferase reporter gene qHTS assay in human keratinocytes (AID 1919969); further: nearly all actives have a fitted effect of over 35% in size
[3] = target: Gonadotropin-releasing hormone receptor (Homo sapiens) (UniProt P30968); experiment: Human gonadotropin-releasing hormone receptor (GnRHR) small molecule agonists, calcium flux assay in GnRHR-HEK293 cells (AID 1920063); further: nearly all actives have a fitted effect of over 35% in size
Method in brief: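 Agonist mode: compounds at 15 concentrations, in triplicate, went onto calcium dye-loaded GnRHR-HEK293 cells. Intracellular calcium was then followed as 480/540 nm fluorescence at 1 s intervals over 3 min.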

[4] = G protein-coupled receptor (GPCR) small molecule agonists, calcium flux assay: HEK293 wild type cell line counter screen (AID 1920065)
Method in brief: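 Calcium flux counter screen: compound added in agonist mode at 15 concentrations in triplicate to dye-loaded parental HEK293 cells. Fluorescence (480/540) read kinetically for 3 min; ATP served as positive control.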

[5] = p53 small molecule agonists, cell-based qHTS assay with rat liver microsomes (AID 1963578)
Method in brief: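 p53RE-bla cells, 4,000/well, pre-incubated 5 h, then given compounds plus rat liver microsomes (0.5 mg/mL final) and NADPH (0.5 mg/mL final). Incubation 16 h at 37 C; beta-lactamase reporter read by LiveBLAzer fluorescence after 2 h at room temperature.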

[6] = p53 small molecule agonists, cell-based qHTS assay with human liver microsomes: qHTS cell viability counter screen (AID 1963579); further: nearly all actives have a fitted effect of over 45% in size
Method in brief: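 p53RE-bla cells, 4,000/well, dosed 5 hours after plating, with human liver microsomes (0.5 mg/mL final) plus NADPH (0.5 mg/mL final), 16 hours at 37 C. Viability read as CellTiter-Glo luminescence after 30 min at room temperature.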

[7] = p53 small molecule agonists, cell-based qHTS assay with rat liver microsomes: qHTS cell viability counter screen (AID 1963580); further: nearly all actives have a fitted effect of over 45% in size
Method in brief: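 Cytotoxicity counter screen: intracellular ATP read by CellTiter-Glo luminescence in the p53 reporter wells. HCT-116 p53RE-bla cells were treated for 16 h at 37 C alongside rat liver microsomes and NADPH, each 0.5 mg/mL final.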

[8] = p53 small molecule agonists, cell-based qHTS assay: qHTS cell viability counter screen (AID 1963581); further: nearly all actives have a fitted effect of over 45% in size
Method in brief: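 Counter screen read by CellTiter-Glo luminescence (ATP content, 30 min at room temperature), run in the same wells as the beta-lactamase reporter read. HCT-116 p53RE-bla cells saw compounds for 16 h at 37 C.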

[9] = p53 small molecule agonists, cell-based qHTS assay (AID 1963582; active means well fitted activation curve with a large enough effect in the signal ratio in the repeat runs, not every such curve was filed as active; the % refers to the signal ratio)
Method in brief: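 Read-out is beta-lactamase FRET fluorescence after 2 h at room temperature with LiveBLAzer B/G substrate. p53 response element-bla cells were treated 16 h at 37 C with compounds in DMSO, added 5 h after seeding.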

[10] = cAMP Responsive Elements (CRE) small molecule agonists, cell-based qHTS assay (AID 1963590)
Method in brief: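 Agonist mode: compound added to CRE-bla HEK 293T cells (2,000/well, 18 h after plating) for 3 h at 37 C/5% CO2. Reporter activity detected via FRET beta-lactamase substrate, 2 h room-temperature loading.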

[11] = cAMP Responsive Elements (CRE) small molecule antagonists, cell-based qHTS assay (AID 1963591; active means well fitted inhibition curve with a large enough effect in the signal ratio in the repeat runs, not every such curve was filed as active; the % refers to the signal ratio)
Method in brief: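 Antagonist mode: compounds are added alongside the adenylyl cyclase activator NKH477 (0.25 uM final) to CRE-bla HEK293T cells for 3 h. LiveBLAzer FRET substrate, 2 h at room temperature, reports bla expression.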

[12] = target: Beta-2 adrenergic receptor (Homo sapiens) (UniProt P07550); experiment: Adrenergic beta2 receptor (ADRB2) small molecule antagonists, cell-based qHTS assay (AID 1963592); further: series mostly up to about 92 µM; nearly all actives have a fitted effect of over 50% in size
Method in brief: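 Assay format: CHO-ADRB2 cells, 18-20hr seeding at 37C/5% CO2, then compound plus 1nM isoproterenol agonist mix for 0.5hr RT. Homogeneous time-resolved fluorescence cAMP detection after 1hr, expressed as 665/615 nm ratio.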

[13] = target: Beta-2 adrenergic receptor (Homo sapiens) (UniProt P07550); experiment: Adrenergic beta2 receptor (ADRB2) small molecule agonists, cell-based qHTS assay (AID 1963593);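 further: CHO cells stably overexpressing human ADRB2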
Method in brief: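 CHO cells stably over-expressing ADRB2 were plated overnight at 37C, then dosed with compounds plus a stimulation mix containing 100uM IBMX and 25uM Ro-20-1724 for 0.5hr at room temperature. cAMP was measured by HTRF competition, 1hr.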

[14] = target: D(2) dopamine receptor (Homo sapiens) (UniProt P14416); experiment: Dopamine D2 receptor (DRD2) small molecule agonists, cell-based qHTS assay (AID 1963594); further: nearly all actives have a fitted effect of over 35% in size
Method in brief: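 cAMP accumulation in DRD2-HEK293 cells measured by HTRF after 1 h detection; compounds added 10 min before NKH477 (200nM […]) forskolin-analogue stimulation, 30 min at room temperature, with Ro20-1724 present at 0.1 mM final.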

[15] = target: D(2) dopamine receptor (Homo sapiens) (UniProt P14416); experiment: Dopamine D2 receptor (DRD2) small molecule antagonists, cell-based qHTS assay (AID 1963595; active means well fitted inhibition curve with a large enough effect in the signal ratio in the repeat runs, with a control signal flat; the % refers to the signal ratio)
Method in brief: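 Cells were plated and grown for 24 h at 37 °C. Ro20-1724 (0.1 mM final) went in first, then compound for 10 min. NKH477 (200 nM) with quinpirole (12 nM) followed for 30 min at RT, then HTRF detection reagents for 1 h.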

[16] = p53 small molecule agonists, cell-based qHTS assay with human liver microsomes (AID 1963577)
Method in brief: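 p53RE-bla cells, 4,000/well, compound added after 5 h, with human liver microsomes 0.5 mg/mL and NADPH 0.5 mg/mL final; 16 h at 37 C, then LiveBLAzer 2 h RT, fluorescence.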

[17] = target: 5-hydroxytryptamine receptor 2A (Homo sapiens) (UniProt P28223); experiment: 5-hydroxytryptamine receptor 2A (HTR2A) small molecule antagonists, cell-based qHTS assay (AID 1963586); further: nearly all actives have a fitted effect of over 45% in size
Method in brief: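 CHO cells stably expressing human HTR2A were plated for 18 h at 37 C, then loaded with calcium dye for 1 h. Compounds were preincubated 5 min at room temperature before DOI (4 nM solution) was added. Kinetic fluorescence was read for 3 min.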

[18] = target: 5-hydroxytryptamine receptor 2A (Homo sapiens) (UniProt P28223); experiment: 5-hydroxytryptamine receptor 2A (HTR2A) small molecule agonists, cell-based qHTS assay (AID 1963587); further: nearly all actives have a fitted effect of over 30% in size
Method in brief: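 Kinetic calcium-flux fluorescence (2 min, 1 sec intervals) after compound addition in agonist mode. HTR2A-CHO cells were cultured 18 h, then dye-loaded 1 h at 37 C.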

[19] = target: Muscarinic acetylcholine receptor M1 (Homo sapiens) (UniProt P11229); experiment: Cholinergic receptor muscarinic 1 (CHRM1) small molecule antagonists, cell-based qHTS assay (AID 1963588); further: nearly all actives have a fitted effect of over 40% in size
Method in brief: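 Compounds were tested at 15 concentrations in three independent runs. Dye-loaded CHRM1-CHO cells were exposed 5 min at room temperature before stimulation by acetylcholine added at 50nM. Intracellular calcium was read kinetically on FDSS for 3 min.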

[20] = target: Muscarinic acetylcholine receptor M1 (Homo sapiens) (UniProt P11229); experiment: Cholinergic receptor muscarinic 1 (CHRM1) small molecule agonists, cell-based qHTS assay (AID 1963589); further: nearly all actives have a fitted effect of over 35% in size
Method in brief: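 Agonist-mode calcium-flux screen: compounds at 15 concentrations, three independent runs, were pin-transferred onto dye-loaded human CHRM1-CHO cells. Fluorescence was then recorded kinetically every second over minutes.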

Measured: Potency

Chain of Muscarinic acetylcholine receptor M1 (Homo sapiens) (P11229 whole entry, looked up): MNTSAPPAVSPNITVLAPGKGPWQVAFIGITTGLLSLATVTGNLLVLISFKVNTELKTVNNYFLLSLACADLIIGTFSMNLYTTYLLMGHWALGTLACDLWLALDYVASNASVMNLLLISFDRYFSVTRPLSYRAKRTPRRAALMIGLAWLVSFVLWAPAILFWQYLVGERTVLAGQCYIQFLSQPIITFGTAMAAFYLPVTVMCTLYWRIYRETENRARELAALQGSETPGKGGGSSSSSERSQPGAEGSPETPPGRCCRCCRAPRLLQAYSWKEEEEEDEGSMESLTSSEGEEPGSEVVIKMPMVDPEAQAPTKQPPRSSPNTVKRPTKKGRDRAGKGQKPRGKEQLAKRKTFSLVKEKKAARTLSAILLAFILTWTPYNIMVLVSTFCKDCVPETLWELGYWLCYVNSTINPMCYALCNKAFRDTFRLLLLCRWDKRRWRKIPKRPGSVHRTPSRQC
Chain of 5-hydroxytryptamine receptor 2A (Homo sapiens) (P28223 whole entry, looked up): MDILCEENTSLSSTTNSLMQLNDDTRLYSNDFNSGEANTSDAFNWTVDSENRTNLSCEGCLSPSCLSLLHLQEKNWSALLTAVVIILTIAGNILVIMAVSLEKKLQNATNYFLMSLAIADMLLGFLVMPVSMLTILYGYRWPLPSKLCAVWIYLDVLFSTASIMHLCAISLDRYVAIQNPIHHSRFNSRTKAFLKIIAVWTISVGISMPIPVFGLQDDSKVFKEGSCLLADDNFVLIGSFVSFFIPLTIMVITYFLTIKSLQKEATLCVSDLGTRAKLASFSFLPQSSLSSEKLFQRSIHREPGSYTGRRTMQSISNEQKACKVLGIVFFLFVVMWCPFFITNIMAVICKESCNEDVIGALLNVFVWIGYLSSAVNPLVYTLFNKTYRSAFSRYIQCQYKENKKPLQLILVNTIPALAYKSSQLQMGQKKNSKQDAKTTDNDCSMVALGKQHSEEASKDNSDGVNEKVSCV
Chain of Beta-2 adrenergic receptor (Homo sapiens) (P07550 whole entry, looked up): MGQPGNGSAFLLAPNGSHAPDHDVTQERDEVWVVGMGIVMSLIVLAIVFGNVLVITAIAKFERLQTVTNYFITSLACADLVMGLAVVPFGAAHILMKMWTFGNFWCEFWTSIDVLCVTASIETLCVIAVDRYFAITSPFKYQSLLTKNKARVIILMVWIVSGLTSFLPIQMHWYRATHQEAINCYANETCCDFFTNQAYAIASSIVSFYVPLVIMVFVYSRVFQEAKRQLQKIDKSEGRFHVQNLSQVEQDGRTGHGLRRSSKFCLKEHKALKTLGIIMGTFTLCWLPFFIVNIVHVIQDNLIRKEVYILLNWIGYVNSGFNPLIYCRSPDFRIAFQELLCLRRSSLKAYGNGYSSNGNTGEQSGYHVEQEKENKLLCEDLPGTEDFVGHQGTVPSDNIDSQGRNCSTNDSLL
Chain of D(2) dopamine receptor (Homo sapiens) (P14416 whole entry, looked up): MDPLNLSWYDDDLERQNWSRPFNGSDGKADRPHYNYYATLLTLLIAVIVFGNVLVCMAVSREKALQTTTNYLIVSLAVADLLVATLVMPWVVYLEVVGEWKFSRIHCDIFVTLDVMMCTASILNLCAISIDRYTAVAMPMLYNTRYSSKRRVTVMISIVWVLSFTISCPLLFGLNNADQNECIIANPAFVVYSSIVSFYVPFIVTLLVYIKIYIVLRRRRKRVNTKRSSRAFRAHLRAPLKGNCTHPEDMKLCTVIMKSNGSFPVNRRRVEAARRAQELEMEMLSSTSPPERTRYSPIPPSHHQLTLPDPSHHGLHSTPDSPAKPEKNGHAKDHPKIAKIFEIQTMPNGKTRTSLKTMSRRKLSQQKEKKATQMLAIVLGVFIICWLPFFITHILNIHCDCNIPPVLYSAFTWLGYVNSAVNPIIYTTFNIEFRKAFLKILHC
Chain of Gonadotropin-releasing hormone receptor (Homo sapiens) (P30968 whole entry, looked up): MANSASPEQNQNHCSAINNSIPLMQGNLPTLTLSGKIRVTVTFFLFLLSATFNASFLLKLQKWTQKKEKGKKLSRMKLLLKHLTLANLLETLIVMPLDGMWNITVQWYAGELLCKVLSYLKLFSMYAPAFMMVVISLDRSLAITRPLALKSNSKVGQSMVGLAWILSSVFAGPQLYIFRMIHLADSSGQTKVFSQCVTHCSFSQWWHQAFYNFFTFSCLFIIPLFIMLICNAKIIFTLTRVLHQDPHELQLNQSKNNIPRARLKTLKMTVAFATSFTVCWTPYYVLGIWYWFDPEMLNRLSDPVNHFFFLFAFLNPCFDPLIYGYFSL

CS(=O)(=O)OCCCCOS(C)(=O)=O
not listed: [16] | [17] | [18] | [19] | [20]
inactive: all other assays above

O=C1C(N(CO)C(=O)NCO)N(CO)C(=O)N1CO (stereo not drawn)
not listed: [3] | [20]
inactive: all other assays above

O=C(O)CC(O)C(=O)O (stereo not drawn)
not listed: [10] | [11] | [16]
inactive: all other assays above

CC(O)COCC(C)O (stereo not drawn)
not listed: [3] | [10] | [13]
inactive: all other assays above

C=CC[N+](C)(C)CC=C
not listed: [3] | [10]
inactive: all other assays above

O=C1O[C@H](CO)[C@@H](O)[C@H](O)[C@H]1O
not listed: [3] | [19]
inactive: all other assays above
